Screens deposited in PubChem BioAssay by Johns Hopkins Ion Channel Center.
KCNQ2 block – blocks the rat KCNQ2 potassium channel; O88943; CHO-K1 KCNQ2, FluxOR thallium flux, 20 min; stronger effect = lower value; B-score at 10 µM; 310,000 compounds, 1.1% hits;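 active = fluorescence ratio B-score at most minus 3 library SDs, with starting brightness B-score within 2 library SDs, cut at about -5.5 in these data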
KCNQ2 pot – potentiators of rat KCNQ2 potassium channel. O88943. CHO-K1 KCNQ2, FluxOR thallium flux fluorescence; stronger effect = higher value. B-score at 10 µM. 310,000 compounds, 0.54% hits;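 active = fluorescence ratio B-score at least 3 SD of library B-scores, with initial fluorescence B-score within 3 of them, cut at about 5.3 in these data; same plate scores as AID 2156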;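 note: B-score of peak minus minimum over baseline fluorescence ratio after K+ and Tl+ stimulus; positive B-score means potentiation of KCNQ2 with more thallium influx and brighter signal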
A number is an active result; – = inactive; · = no result given. Hits are enriched below; roughly 1.6% of the tested compounds scored in any of these assays.

SMILES	KCNQ2 block	KCNQ2 pot
O=C(C1=C[C@@H](C2CCCCC2)C[C@@H](OCCCCO)O1)N1CCN(Cc2ccccc2)CC1	-5.7	–
Cn1nc(C(=O)NC2CCCCC2)c2c1-c1ccccc1SC2	–	·
N/C(Cc1ccc(Cl)cc1Cl)=N\OC(=O)c1ccccc1	–	–
CCN(C(=O)COC(=O)CCc1ccccc1)c1ccccc1	–	·
Clc1ccccc1OCCCn1ccnc1	–	–
Cc1sc2nc(-c3ccccn3)[nH]c(=O)c2c1-c1ccccc1	–	13
CC(C)N=c1cc2n(-c3ccc(Cl)cc3)c3ccccc3nc-2cc1Nc1ccc(Cl)cc1	-7.95	–
Cc1cc(C)n(-c2nc3ccccc3nc2N2CCN(S(=O)(=O)c3ccc4ccccc4c3)CC2)n1	-5.89	–
CN(C)c1nc(SCC(=O)Nc2ccccc2)nc(N2CCOCC2)n1	–	6.4
COC(=O)Cn1c2ccc(OC)cc2c2nc3ccccc3nc21	-5.71	–
CC(C)(C)NC(=O)C(=O)NNC(=O)c1cccc(Br)c1	–	6.7
COc1cc2c(cc1NC(=O)CSc1nnc(Cc3cccs3)n1Cc1ccco1)oc1ccccc12	–	·
COc1ccc(C(CNc2ccc(C(F)(F)F)cn2)N(C)C)cc1OC (stereo not given)	–	·
COc1ccc(CNC(=O)CN(C(=O)CCC(=O)Nc2nccs2)c2ccccc2C)cc1	–	·
N#C/C(=C/c1ccc(N2CCCCC2)o1)c1cccc(F)c1	–	·
CCC(Cc1ccccc1)NS(=O)(=O)c1c(C)nc2sccn2c1=O (stereo not given)	–	–
COc1ccc(OC)c(C(=O)NC(CC(N)=O)c2ccc(N3CCCCCC3)c([N+](=O)[O-])c2)c1 (stereo not given)	–	–
O=C(Nc1ccnn1C1CCN(CCCc2ccccc2)CC1)c1cccc(F)c1	–	–
Cc1ccc(/C=N/NC(=O)c2nnn(-c3nonc3N)c2C(C)C)o1	–	–
COc1ccccc1C(=O)Nc1cccc2nc(C)ccc12	–	–
CCOC(=O)c1nc(C)n(-c2cc(OC)c(Cl)cc2Cl)n1	–	–
CC1CCN(c2c([N+](=O)[O-])nn(-c3ccc4c(c3)OCCO4)[n+]2[O-])CC1	-5.6	–
CCOC(=O)c1c(CSc2ccccc2)oc2cc(Br)c(O)c(CN(C)C)c12	–	–
Nc1c(-c2ccccc2)c(CSc2nc3ccccc3[nH]2)nn1-c1cccc(Cl)c1	-5.6	–
CCC(CC)NC(=O)c1oc2ccccc2c1COc1ccccc1	–	·
SMILES	KCNQ2 block	KCNQ2 pot
Cc1ccc(C)c(C(C)NC(=S)NC2CCCCC2)c1 (stereo not given)	–	–
COc1ccc(OC)c(CCNC(=O)CCn2nc(C)c3c(C)n(-c4ccccc4)nc3c2=O)c1	–	·
Cc1cc(NC(=O)C(C)SCC(=O)OCc2ccc([N+](=O)[O-])cc2)no1 (stereo not given)	–	–
COCC(=O)Oc1c(Sc2ccccc2[N+](=O)[O-])c(C)nn1C(C)(C)C	–	·
CCCc1nnc(SCC(=O)Nc2cccc(C(F)(F)F)c2)o1	–	–
CC(C)(C)c1ccc(C(=O)NNC(=O)CCc2ccccc2)cc1	–	·
COc1cccc(-c2nn(-c3ccccc3)cc2C(=O)O)c1	–	–
COc1cccc2sc3ccc(C#CC4(O)CCCCC4)cc3c(=O)c12	-6.7	–
Cc1ccc(-n2c(SCC(N)=O)nc3c(c2=O)C2(CCCC2)Cc2ccccc2-3)cc1	-5.6	–
Nc1c(C(=O)NCc2ccc(Cl)cc2)sc2nc3c(c(C(F)(F)F)c12)CCC3	-6.07	–
COc1ccc(-c2nc(-c3ccccn3)ncc2S(C)(=O)=O)cc1	–	–
CC1=C(C)C(=O)C(CCCCC#CCCCC#CCO)=C(C)C1=O	-6.8	–
CC1(C)CN=C(N(Cc2ccccc2)C(=O)Nc2ccccc2)S1	-6.4	–
COc1ccccc1CNC(=O)C1(NC(=O)Nc2ccc(C)cc2)CCCCC1	–	·
C=CCOn1c(-n2nc(C)cc2C)nc2ccccc2c1=O	–	·
Cc1ccc(O)c(C(CC(=O)NC(C)C)c2ccccc2)c1 (stereo not given)	–	–
Cc1ccc(N2C(=O)CC(N3CCN/C3=C3\CC/C(=C\c4ccccc4)C3=O)C2=O)cc1 (stereo not given)	–	·
CC1=CC(C)(C)n2c(O)c(N=NC(N)=S)c3c(C)c(C)cc1c32	–	–
O=C(Nc1ccccc1Cl)c1cc(S(=O)(=O)N2CCCCC2)ccc1N1CCOCC1	–	·
O=C(NCc1ccc2c(c1)OCO2)c1ccc2c(c1)N(Cc1c(F)cccc1Cl)C(=O)CS2	–	8.7
O=C(COc1ccccc1Cl)Nc1ccccc1C(=O)N1CCCCC1	-6	–
O=C(Nc1cc2c3c(c1)CC(=O)N3CCC2)c1ccccc1Br	–	·
COc1ccc(CNC(=O)C(c2ccc(C)o2)N(Cc2cccs2)C(=O)Cc2cccs2)cc1 (stereo not given)	-6.43	–
CCN(CC)S(=O)(=O)c1cccc(C(=O)OCC(=O)NCc2ccccc2OC)c1	-6.5	–
CCOC(=O)N1CCN(C(=O)c2c[nH]c3ccc(S(=O)(=O)N(C)c4ccc(OCC)cc4)cc3c2=O)CC1	–	·
SMILES	KCNQ2 block	KCNQ2 pot
CC(Sc1nnc(-c2ccco2)n1C)C(=O)Nc1nccs1 (stereo not given)	–	–
O=C(NCc1ccccc1Cl)c1cnccc1C(F)(F)F	–	7.4
O=C(COC(=O)C1CCN(c2ccc(C(F)(F)F)cn2)CC1)Nc1ccc(F)cc1[N+](=O)[O-]	–	–
COCc1cc(C)nc(SCC(=O)Nc2ccccc2C)c1C#N	–	–
CC1CCc2sc(NC(=O)C3CC(Cl)=CCC3C(=O)O)c(C#N)c2C1 (stereo not given)	–	–
COc1ccc(NC(=O)C(CC(C)C)NC(=O)c2ccccc2C)cn1 (stereo not given)	-7.7	–
O=C(Cn1c2ccc(F)cc2c2nc3n(c(=O)c21)CCS3)NCC1CCCO1 (stereo not given)	–	–
CN(c1ccccc1)S(=O)(=O)c1cccc(Cl)c1Cl	-5.61	–
Cc1oc2ccc(NS(=O)(=O)c3ccc(C(C)(C)C)cc3)cc2c1C(=O)Nc1ccccc1	-6	–
COC(=O)c1ccc(N2CCN(c3ccccc3)CC2)nc1	–	·
OCc1ccc(O)c2ncccc12	–	·
COc1cc2c(=O)n(CCC(=O)NCC3CCCO3)c(=O)n(CC(=O)Nc3ccc(C)cc3C)c2cc1OC (stereo not given)	–	–
CC(C)(C)n1nnnc1C(c1ccncc1)N1CCCCCC1 (stereo not given)	–	·
CCC(=O)c1ccc(OCC(O)CN(CCc2ccccc2)Cc2ccccc2)cc1 (stereo not given)	-7.56	–
Cc1ccccc1C(=O)c1cccn1CC(=O)NCc1ccccc1	–	·
O=c1c2ccccc2[nH]c(=S)n1Cc1ccccc1	–	–
C/C(=N\OCC(=O)Nc1c(C)cc(C)cc1C)c1ccc2c(c1)OCCO2	–	8.08
COC(=O)C1=CN(c2ccc(OC)cc2)C=C(C(=O)OC)C1c1ccc([N+](=O)[O-])cc1	-5.62	–
Cc1cc(F)ccc1NC(=O)CCCN(C)S(=O)(=O)c1ccc(F)cc1	–	–
CCOc1cc(N2CCOCC2)c(OCC)cc1NC(=O)C1CCCC1	–	–
Cc1ccc(S(=O)(=O)c2nc(-c3ccccc3Cl)oc2N(C)C)cc1	–	·
Cc1cc(C(=O)CSc2nc3ccccc3o2)c(C)n1CC1CCCO1 (stereo not given)	–	–
CCCCNC(=O)CNC(=S)N(Cc1ccc(C)cc1)Cc1ccco1	–	–
